This passage reports log2 fold change results from the supplement of paper PMC12819154, “High-throughput peptide-centric local stability assay extends protein–ligand identification to membrane proteins, tissues and bacteria” (Nature Structural & Molecular Biology, 2025).

Test in all cases: log2 fold change of tryptic peptide abundance, ligand vs vehicle (limited proteolysis) (log2 ratio); higher = more trypsin-susceptible (destabilized)
One assay has as its target T1, UniProt P02918.
T1 sequence (whole entry): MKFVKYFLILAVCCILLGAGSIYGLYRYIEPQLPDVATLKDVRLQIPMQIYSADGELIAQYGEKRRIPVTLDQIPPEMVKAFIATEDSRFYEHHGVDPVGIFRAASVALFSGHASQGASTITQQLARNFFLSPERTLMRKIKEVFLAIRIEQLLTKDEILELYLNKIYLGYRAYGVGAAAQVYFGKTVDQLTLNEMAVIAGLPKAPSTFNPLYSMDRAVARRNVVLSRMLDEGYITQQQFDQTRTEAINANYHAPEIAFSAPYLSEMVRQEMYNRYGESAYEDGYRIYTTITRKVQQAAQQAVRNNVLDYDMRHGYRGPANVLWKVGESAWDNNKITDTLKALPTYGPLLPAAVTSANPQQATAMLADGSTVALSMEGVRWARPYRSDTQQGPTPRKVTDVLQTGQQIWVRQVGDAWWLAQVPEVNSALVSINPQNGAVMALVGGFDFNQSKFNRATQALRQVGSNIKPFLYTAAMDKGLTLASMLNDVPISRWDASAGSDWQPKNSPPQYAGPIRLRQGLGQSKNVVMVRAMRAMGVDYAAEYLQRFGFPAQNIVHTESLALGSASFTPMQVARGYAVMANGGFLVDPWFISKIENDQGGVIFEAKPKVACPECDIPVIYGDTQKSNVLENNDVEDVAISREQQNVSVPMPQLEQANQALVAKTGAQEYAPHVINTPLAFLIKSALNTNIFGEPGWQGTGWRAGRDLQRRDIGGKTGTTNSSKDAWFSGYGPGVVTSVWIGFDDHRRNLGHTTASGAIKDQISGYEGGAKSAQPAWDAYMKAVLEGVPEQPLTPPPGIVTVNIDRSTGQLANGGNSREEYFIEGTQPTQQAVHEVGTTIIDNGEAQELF
Particulars: peptide sequence: NSPPQYAGPIR; peptide start residue: 506; ligand concentration: 10 uM; sample: E. coli crude lysate.

A further assay concerns the target T2, UniProt P02919.
T2 sequence (whole entry): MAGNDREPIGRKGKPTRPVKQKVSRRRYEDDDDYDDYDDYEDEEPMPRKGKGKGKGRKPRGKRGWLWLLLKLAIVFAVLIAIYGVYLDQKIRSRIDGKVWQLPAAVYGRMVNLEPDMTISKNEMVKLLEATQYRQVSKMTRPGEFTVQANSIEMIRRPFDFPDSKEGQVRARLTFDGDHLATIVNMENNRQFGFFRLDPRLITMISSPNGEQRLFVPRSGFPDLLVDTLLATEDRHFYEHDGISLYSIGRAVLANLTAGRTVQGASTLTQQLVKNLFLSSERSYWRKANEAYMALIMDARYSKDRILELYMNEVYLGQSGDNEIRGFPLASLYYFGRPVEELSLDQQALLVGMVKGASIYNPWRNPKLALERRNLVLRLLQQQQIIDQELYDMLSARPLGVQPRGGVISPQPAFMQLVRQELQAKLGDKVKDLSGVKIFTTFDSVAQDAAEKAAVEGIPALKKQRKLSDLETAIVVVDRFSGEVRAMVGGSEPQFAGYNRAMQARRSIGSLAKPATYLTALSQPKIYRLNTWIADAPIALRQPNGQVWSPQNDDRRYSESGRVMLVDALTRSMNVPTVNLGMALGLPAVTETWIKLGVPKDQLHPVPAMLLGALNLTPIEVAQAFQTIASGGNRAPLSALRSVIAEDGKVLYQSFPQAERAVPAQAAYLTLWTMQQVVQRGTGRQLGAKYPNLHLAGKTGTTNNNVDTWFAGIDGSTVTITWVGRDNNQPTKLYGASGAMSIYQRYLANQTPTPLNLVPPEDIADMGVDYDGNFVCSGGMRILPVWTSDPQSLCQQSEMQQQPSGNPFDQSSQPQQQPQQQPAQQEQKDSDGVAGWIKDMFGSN
Particulars: peptide sequence: QPNGQVWSPQNDDRR; peptide start residue: 542; ligand concentration: 10 uM; sample: E. coli crude lysate.

A further assay deals with UniProt P24228. As to conditions: peptide sequence: AGLHQAGVDGK; peptide start residue: 403; ligand concentration: 10 uM; sample: E. coli crude lysate.
In another assay the target is T3, UniProt P77754.
T3 sequence (whole entry): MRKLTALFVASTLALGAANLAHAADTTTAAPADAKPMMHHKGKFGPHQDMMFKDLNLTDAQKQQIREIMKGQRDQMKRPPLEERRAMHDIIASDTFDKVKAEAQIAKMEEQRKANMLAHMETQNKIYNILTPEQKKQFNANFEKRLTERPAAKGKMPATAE
As to conditions: peptide sequence: DLNLTDAQK; peptide start residue: 54; ligand concentration: 10 uM; sample: E. coli crude lysate.

Molecules are shown by their SMILES.

UniProt P24228, sequence (P24228 whole entry): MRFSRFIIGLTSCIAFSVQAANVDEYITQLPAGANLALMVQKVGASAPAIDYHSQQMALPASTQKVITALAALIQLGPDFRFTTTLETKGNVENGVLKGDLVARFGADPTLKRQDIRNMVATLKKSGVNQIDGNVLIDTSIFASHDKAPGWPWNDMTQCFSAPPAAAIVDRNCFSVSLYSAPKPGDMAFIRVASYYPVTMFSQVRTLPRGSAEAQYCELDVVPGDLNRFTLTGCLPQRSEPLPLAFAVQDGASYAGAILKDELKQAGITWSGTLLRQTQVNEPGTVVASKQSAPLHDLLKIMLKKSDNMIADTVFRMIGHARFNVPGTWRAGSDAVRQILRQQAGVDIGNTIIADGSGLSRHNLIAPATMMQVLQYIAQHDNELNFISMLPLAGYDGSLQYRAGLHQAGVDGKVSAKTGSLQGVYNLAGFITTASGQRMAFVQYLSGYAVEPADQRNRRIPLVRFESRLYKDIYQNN

In the case of `CC1(C)S[C@@H]2[C@H](NC(=O)[C@H](N)c3ccccc3)C(=O)N2[C@H]1C(=O)O` [ampicillin], the log2 fold change is -1.56 with UniProt P02918, 1.86 in the assay with UniProt P02919, -3.07 with UniProt P24228 and -0.675 in the assay with UniProt P77754.
